Assay in all cases: DAPPL (digital affinity profiling via proximity ligation, sequencing); 10 mM Tris-HCl pH 7.5, 50 mM NaCl, 1 mM DTT, 4% glycerol, room temperature, 30 min; GST-TFs on glutathione beads, 16-mer random dsDNA library, 0.1% formaldehyde crosslink after washing; high values mean tight binding
What all share (details): protein: recombinant; tags: N-terminal GST; dsDNA, one strand shown

The target in assay [1] is T1, ERF (Homo sapiens, UniProt P50548 1-548).
T1 sequence: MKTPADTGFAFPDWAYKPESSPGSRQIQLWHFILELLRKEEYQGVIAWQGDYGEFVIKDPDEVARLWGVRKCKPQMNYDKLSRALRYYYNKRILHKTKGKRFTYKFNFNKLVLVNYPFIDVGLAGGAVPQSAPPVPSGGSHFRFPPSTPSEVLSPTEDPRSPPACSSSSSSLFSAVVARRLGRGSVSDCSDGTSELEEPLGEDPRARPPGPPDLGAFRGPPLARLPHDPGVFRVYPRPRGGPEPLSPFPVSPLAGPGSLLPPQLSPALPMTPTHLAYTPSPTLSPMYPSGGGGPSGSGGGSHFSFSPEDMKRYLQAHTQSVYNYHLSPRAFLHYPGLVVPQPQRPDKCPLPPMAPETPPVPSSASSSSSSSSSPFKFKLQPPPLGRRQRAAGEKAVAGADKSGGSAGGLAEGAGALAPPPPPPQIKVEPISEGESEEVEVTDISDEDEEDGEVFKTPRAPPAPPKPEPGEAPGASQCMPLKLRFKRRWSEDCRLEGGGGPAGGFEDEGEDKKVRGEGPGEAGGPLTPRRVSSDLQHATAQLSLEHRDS
In outline: (§1)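 Each value of binding signal is a hexamer's read frequency for a factor divided by the same hexamer's frequency in the tag-only sample. Barcoded, bead-captured GST fusions of human transcription factors made in yeast were pooled with that sample and incubated with 200 nmole of a random double-stranded 16-mer DNA library in Tris/NaCl/DTT/glycerol buffer at room temperature for 30 min. Washing, 0.1% formaldehyde crosslinking, proximity ligation, PCR and Illumina NextSeq500 sequencing followed.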

Assay [2] concerns the target T2, ETV3L (Homo sapiens, UniProt Q6ZN32 1-361).
T2 sequence: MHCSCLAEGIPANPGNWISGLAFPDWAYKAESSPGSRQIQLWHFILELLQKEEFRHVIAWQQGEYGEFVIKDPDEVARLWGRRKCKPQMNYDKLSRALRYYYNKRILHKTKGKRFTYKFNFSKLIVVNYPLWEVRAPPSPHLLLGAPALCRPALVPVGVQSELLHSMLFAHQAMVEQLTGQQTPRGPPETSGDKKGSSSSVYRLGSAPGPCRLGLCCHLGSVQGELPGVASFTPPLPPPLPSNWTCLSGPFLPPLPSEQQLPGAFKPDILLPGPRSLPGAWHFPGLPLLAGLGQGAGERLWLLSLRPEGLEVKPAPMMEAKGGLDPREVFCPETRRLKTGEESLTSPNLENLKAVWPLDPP
In outline: as §1

For assay [3], the target named is T3, ETS2 (Homo sapiens, UniProt P15036 1-469).
T3 sequence: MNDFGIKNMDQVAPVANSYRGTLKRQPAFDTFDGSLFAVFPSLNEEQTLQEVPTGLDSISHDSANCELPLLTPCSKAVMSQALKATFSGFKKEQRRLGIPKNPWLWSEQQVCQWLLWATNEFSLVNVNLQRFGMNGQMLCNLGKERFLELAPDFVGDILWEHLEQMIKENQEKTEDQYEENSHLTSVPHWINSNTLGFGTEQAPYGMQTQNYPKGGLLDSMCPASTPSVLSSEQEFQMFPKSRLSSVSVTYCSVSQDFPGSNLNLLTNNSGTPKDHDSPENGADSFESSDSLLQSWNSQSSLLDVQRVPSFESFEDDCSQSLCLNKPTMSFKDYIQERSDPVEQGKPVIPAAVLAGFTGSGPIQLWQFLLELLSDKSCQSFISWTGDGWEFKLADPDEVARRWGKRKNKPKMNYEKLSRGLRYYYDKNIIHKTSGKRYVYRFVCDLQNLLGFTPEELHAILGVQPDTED
In outline:
as §1

The target of assay [4] is T4, SPDEF (Homo sapiens, UniProt O95238 1-335).
T4 sequence: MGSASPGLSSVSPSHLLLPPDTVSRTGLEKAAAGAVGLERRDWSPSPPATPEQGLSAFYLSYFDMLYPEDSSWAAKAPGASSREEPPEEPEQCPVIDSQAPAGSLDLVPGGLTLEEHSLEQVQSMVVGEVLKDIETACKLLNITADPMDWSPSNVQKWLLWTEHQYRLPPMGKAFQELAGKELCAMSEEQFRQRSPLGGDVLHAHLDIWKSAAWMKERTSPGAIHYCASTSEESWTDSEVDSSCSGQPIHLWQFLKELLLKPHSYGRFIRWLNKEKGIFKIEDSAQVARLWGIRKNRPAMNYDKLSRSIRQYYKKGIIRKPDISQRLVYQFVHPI
The essentials:
as §1

The target in assay [5] is T5, ETV7 (Homo sapiens, UniProt Q9Y603 1-341).
T5 sequence: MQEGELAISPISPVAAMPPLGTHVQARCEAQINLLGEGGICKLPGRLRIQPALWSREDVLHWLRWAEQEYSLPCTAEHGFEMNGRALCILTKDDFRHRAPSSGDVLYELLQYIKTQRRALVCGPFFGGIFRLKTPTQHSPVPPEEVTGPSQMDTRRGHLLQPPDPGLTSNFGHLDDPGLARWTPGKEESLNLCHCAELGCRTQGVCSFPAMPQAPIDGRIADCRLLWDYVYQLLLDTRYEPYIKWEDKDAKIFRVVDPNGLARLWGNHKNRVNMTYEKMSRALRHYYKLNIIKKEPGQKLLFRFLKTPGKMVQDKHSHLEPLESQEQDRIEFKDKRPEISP
The essentials:
as §1

In assay [6] the target is T6, ELF5 (Homo sapiens, UniProt Q9UKW6-2 1-255).
T6 sequence: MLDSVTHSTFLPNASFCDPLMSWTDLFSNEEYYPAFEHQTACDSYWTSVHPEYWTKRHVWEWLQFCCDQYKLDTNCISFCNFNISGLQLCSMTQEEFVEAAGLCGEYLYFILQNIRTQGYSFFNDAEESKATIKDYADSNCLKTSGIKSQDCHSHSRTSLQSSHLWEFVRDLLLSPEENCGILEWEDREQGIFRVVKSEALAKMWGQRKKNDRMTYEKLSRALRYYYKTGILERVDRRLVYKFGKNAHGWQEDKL
The essentials:
as §1

Assay [7] deals with T7, ETV3 (Homo sapiens, UniProt P41162-2 1-143).
T7 sequence: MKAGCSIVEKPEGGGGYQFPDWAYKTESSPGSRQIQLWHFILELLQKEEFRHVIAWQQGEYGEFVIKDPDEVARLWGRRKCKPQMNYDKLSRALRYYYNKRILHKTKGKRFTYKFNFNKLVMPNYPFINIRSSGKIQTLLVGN
The essentials:
as §1

In assay [8] the target is ETV6 (Homo sapiens, UniProt P41212 1-452). In outline:
as §1

Sequence of ETV6 (P41212 whole entry): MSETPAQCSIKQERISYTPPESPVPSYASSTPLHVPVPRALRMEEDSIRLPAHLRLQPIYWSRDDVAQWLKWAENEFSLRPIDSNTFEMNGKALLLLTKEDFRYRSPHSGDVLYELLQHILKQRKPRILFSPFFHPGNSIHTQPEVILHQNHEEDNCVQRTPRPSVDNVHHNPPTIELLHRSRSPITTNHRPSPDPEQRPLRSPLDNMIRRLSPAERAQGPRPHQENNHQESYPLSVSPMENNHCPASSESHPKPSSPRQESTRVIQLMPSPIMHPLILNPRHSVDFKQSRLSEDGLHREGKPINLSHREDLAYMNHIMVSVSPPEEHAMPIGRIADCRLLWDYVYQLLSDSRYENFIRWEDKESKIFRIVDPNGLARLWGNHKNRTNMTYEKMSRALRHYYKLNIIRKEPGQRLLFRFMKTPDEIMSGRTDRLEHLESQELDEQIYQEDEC

As to CTTTAG, the binding signal is 1.16 fold enrichment (6-mer frequency, TF over GST control) in assay [1]; 1.23 fold enrichment (6-mer frequency, TF over GST control) in assay [2]; 1.17 fold enrichment (6-mer frequency, TF over GST control) in assay [3]; 1.02 fold enrichment (6-mer frequency, TF over GST control) in assay [4]; 1.2 fold enrichment (6-mer frequency, TF over GST control) in assay [5]; 1.05 fold enrichment (6-mer frequency, TF over GST control) in assay [6]. For the same sequence, the binding signal in assay [7] is 1.28 fold enrichment (6-mer frequency, TF over GST control); in assay [8], 1.21 fold enrichment (6-mer frequency, TF over GST control).
TGGTCC: the binding signal was 1.19 fold enrichment (6-mer frequency, TF over GST control) in assay [1]; 1.1 fold enrichment (6-mer frequency, TF over GST control) in assay [2]; 1.23 fold enrichment (6-mer frequency, TF over GST control) in assay [3]; 1.26 fold enrichment (6-mer frequency, TF over GST control) in assay [4]; 1.18 fold enrichment (6-mer frequency, TF over GST control) in assay [5]; 1.19 fold enrichment (6-mer frequency, TF over GST control) in assay [6]. The binding signal was 1.28 fold enrichment (6-mer frequency, TF over GST control) in assay [7] and 1.18 fold enrichment (6-mer frequency, TF over GST control) in assay [8].
GTCTCT: the binding signal in assay [1] is 1.16 fold enrichment (6-mer frequency, TF over GST control); in assay [2], 1.35 fold enrichment (6-mer frequency, TF over GST control); in assay [3], 1.32 fold enrichment (6-mer frequency, TF over GST control); in assay [4], 1.15 fold enrichment (6-mer frequency, TF over GST control); in assay [5] it was 1.02 fold enrichment (6-mer frequency, TF over GST control); in assay [6], 1.11 fold enrichment (6-mer frequency, TF over GST control). For the same sequence, the binding signal in assay [7] is 1.27 fold enrichment (6-mer frequency, TF over GST control); in assay [8], 1.19 fold enrichment (6-mer frequency, TF over GST control).
As for ACCTTC, the binding signal in assay [1] is 1.92 fold enrichment (6-mer frequency, TF over GST control); in assay [2], 1.75 fold enrichment (6-mer frequency, TF over GST control); in assay [3] it was 1.89 fold enrichment (6-mer frequency, TF over GST control); in assay [4], 2.02 fold enrichment (6-mer frequency, TF over GST control); in assay [5], 1.79 fold enrichment (6-mer frequency, TF over GST control); in assay [6], 2.19 fold enrichment (6-mer frequency, TF over GST control). In addition, the binding signal in assay [7] is 1.8 fold enrichment (6-mer frequency, TF over GST control); in assay [8] it was 1.96 fold enrichment (6-mer frequency, TF over GST control).
On to TATGTG, for which the binding signal was 1.07 fold enrichment (6-mer frequency, TF over GST control) in assay [1]; 1.02 fold enrichment (6-mer frequency, TF over GST control) in assay [2]; 1.07 fold enrichment (6-mer frequency, TF over GST control) in assay [3]; 1.09 fold enrichment (6-mer frequency, TF over GST control) in assay [4]; 1.04 fold enrichment (6-mer frequency, TF over GST control) in assay [5]; 1.01 fold enrichment (6-mer frequency, TF over GST control) in assay [6]. The binding signal in assay [7] is 1.09 fold enrichment (6-mer frequency, TF over GST control); in assay [8], 1.07 fold enrichment (6-mer frequency, TF over GST control).
In the case of TATACC, the binding signal in assay [1] is 1.27 fold enrichment (6-mer frequency, TF over GST control); in assay [2], 1.15 fold enrichment (6-mer frequency, TF over GST control); in assay [3], 1.24 fold enrichment (6-mer frequency, TF over GST control); in assay [4], 1.26 fold enrichment (6-mer frequency, TF over GST control); in assay [5], 1.15 fold enrichment (6-mer frequency, TF over GST control); in assay [6] it was 1.22 fold enrichment (6-mer frequency, TF over GST control). Also, the binding signal in assay [7] was 1.26 fold enrichment (6-mer frequency, TF over GST control); in assay [8], 1.21 fold enrichment (6-mer frequency, TF over GST control).
On to ATCTGT, for which the binding signal in assay [1] is 1.21 fold enrichment (6-mer frequency, TF over GST control); in assay [2], 1.2 fold enrichment (6-mer frequency, TF over GST control); in assay [3], 1.22 fold enrichment (6-mer frequency, TF over GST control); in assay [4] it was 1.17 fold enrichment (6-mer frequency, TF over GST control); in assay [5] it was 1.21 fold enrichment (6-mer frequency, TF over GST control); in assay [6] it was 1.2 fold enrichment (6-mer frequency, TF over GST control). The binding signal is 1.11 fold enrichment (6-mer frequency, TF over GST control) in assay [7] and 1.12 fold enrichment (6-mer frequency, TF over GST control) in assay [8].
Regarding TTGCTA, the binding signal in assay [1] is 1.37 fold enrichment (6-mer frequency, TF over GST control); in assay [2], 1.35 fold enrichment (6-mer frequency, TF over GST control); in assay [3], 1.33 fold enrichment (6-mer frequency, TF over GST control); in assay [4], 1.31 fold enrichment (6-mer frequency, TF over GST control); in assay [5], 1.37 fold enrichment (6-mer frequency, TF over GST control); in assay [6], 1.21 fold enrichment (6-mer frequency, TF over GST control). The binding signal in assay [7] is 1.28 fold enrichment (6-mer frequency, TF over GST control); in assay [8], 1.23 fold enrichment (6-mer frequency, TF over GST control).

For the origin of these results see article PMC7862700, “An all-to-all approach to the identification of sequence-specific readers for epigenetic DNA modifications on cytosine”.
